Source: the antibiotic and cytotoxicity screens of Wong et al. (2023)
The whole screen tested about 39,000 compounds, of which about 1,500 (3.8%) were called active. For the sample, actives were picked, then their nearest neighbours and some compounds at random.

These compounds were tested on HSkMC (human skeletal muscle cells) (assay: cytotoxicity call (relative viability < 0.9)). Details: 10 µM.

Structure (SMILES)	cytotoxicity call
COc1ccc([Si](C)(C)[C@@H]2[C@@H](CC(=O)N3Cc4ccccc4C[C@H]3CO)O[C@]3(C(=O)N(Cc4ccc(I)cc4)c4ccccc43)[C@H]2C)cc1	inactive
Cc1ccc(S(=O)(=O)N(C)C[C@H]2Oc3ccc(NC(=O)Nc4cccc5ccccc45)cc3C(=O)N([C@H](C)CO)C[C@@H]2C)cc1	inactive
C[C@H](CO)N1C[C@H](C)[C@@H](CN(C)Cc2ccc(Cl)c(Cl)c2)Oc2c(NC(=O)Nc3ccccc3)cccc2C1=O	active
C[C@@H]1CN([C@H](C)CO)C(=O)c2cccc(NC(=O)Nc3ccc(C(F)(F)F)cc3)c2O[C@@H]1CN(C)C(=O)Nc1ccc(C(F)(F)F)cc1	active
COc1ccc(CN(C)C[C@H]2OCCCC[C@H](C)Oc3ccc(NC(=O)Nc4cccc5ccccc45)cc3C(=O)N([C@@H](C)CO)C[C@@H]2C)cc1	inactive
C[C@@H]1CN([C@H](C)CO)C(=O)c2cc(NC(=O)Nc3ccccc3)ccc2O[C@@H]1CN(C)C(=O)Nc1ccc(C(F)(F)F)cc1	inactive
C[C@@H]1CN([C@@H](C)CO)C(=O)c2cccc(NC(=O)Nc3cccc4ccccc34)c2O[C@H]1CN(C)S(=O)(=O)c1ccccc1	inactive
C[C@@H]1CN([C@H](C)CO)C(=O)CCCn2cc(nn2)CO[C@H]1CN(C)S(=O)(=O)c1ccc(Oc2ccccc2)nc1	inactive
C[C@@H]1CN([C@H](C)CO)C(=O)c2cc(NC(=O)C3CCCCC3)ccc2O[C@@H]1CN(C)Cc1ccc(-c2ccccc2)cc1	inactive
O=C1c2cccc(O)c2C(=O)c2c(O)cccc21	inactive
COCC(=O)Nc1ccc2c(c1)OC[C@@H](C)N(C(=O)c1ccccc1F)C[C@H](C)[C@@H](OC)CN(C)C2=O	inactive
CC(C)(C)[S@@](=O)N1Cc2cc(C(=O)NCCc3ccncc3)nc(-c3cccc(-c4ccccc4)c3)c2[C@H]1CCO	active
CC1(C)C(=O)C=CC2(C)C1CC(=O)C1(C)C2CCC2(C)C(c3ccoc3)OC(=O)C3OC321 (centres undefined)	inactive
C[C@H]1CN([C@@H](C)CO)C(=O)Cc2cc(NC(=O)Nc3ccccc3)ccc2O[C@@H]1CN(C)Cc1ccc(Oc2ccccc2)cc1	active
C[C@@H]1CN([C@H](C)CO)C(=O)c2cc(NC(=O)Nc3cccc4ccccc34)ccc2O[C@H]1CN(C)Cc1ccc(Oc2ccccc2)cc1	inactive
O=C(C[C@@H]1CC[C@@H]2[C@H](COC[C@@H](O)CN2C(=O)Nc2ccc(F)cc2)O1)NCCCN1CCOCC1	inactive
C[C@H](CO)N1C[C@H](C)[C@H](CN(C)C(=O)Nc2ccc(C(F)(F)F)cc2)Oc2ccc(NS(C)(=O)=O)cc2C1=O	inactive
CCN1C(=O)CN(CC(=O)O)C1=O	inactive
C[C@@H]1CCCCO[C@@H](CN(C)C(=O)Cc2ccccc2)[C@@H](C)CN([C@H](C)CO)C(=O)c2cc(NC(=O)Cc3ccccc3)ccc2O1	inactive
C=CCC[C@H](Cc1ccc(F)cc1)C(=O)OC[C@H](Cc1c[nH]c2ccccc12)NC(=O)[C@@H](CC=C)CC(=O)N(CCO)Cc1ccccc1	active
C[C@@H]1CN([C@@H](C)CO)C(=O)c2cc(NC(=O)Cc3cn(C)c4ccccc34)ccc2O[C@@H]1CN(C)C(=O)Nc1ccc(C(F)(F)F)cc1	active
Cc1noc(C)c1NC(=O)N(C)C[C@H]1OCCCC[C@@H](C)Oc2ccc(NS(=O)(=O)c3cccs3)cc2C(=O)N([C@@H](C)CO)C[C@H]1C	inactive
CN1CCN(C(=O)C[C@@H]2CC[C@@H]3[C@H](COC[C@H](O)CN3Cc3ccc(Oc4ccccc4)cc3)O2)CC1	inactive
C[C@H]1CN([C@@H](C)CO)C(=O)c2cccc(NC(=O)c3nc4ccccc4s3)c2O[C@@H]1CN(C)C(=O)Nc1cccc2ccccc12	inactive
COc1ccc(CN(C)C[C@@H]2Oc3ccc(NC(=O)Nc4ccc(C(F)(F)F)cc4)cc3C(=O)N([C@H](C)CO)C[C@H]2C)cc1	active
C[C@H]1CN([C@@H](C)CO)C(=O)Cc2cc(NC(=O)Cn3cnnn3)ccc2O[C@H]1CN(C)Cc1ccccc1	inactive
C[C@H](CO)N1C[C@H](C)[C@H](CN(C)Cc2ccc(Oc3ccccc3)cc2)Oc2ccc(NC(=O)Nc3ccc(F)cc3)cc2C1=O	active
C[C@@H]1CN([C@@H](C)CO)C(=O)c2cccc(NS(=O)(=O)c3cn(C)cn3)c2O[C@@H]1CN(C)S(=O)(=O)c1ccccc1	inactive
C=CC[C@H](CC(=O)N(CCO)Cc1ccccc1)C(=O)N[C@H](COC(=O)[C@@H](CC=C)Cc1ccc(F)cc1)Cc1c[nH]c2ccccc12	inactive
